Shown are actives, neighbours in structure and some others; about 6% of the full set was active somewhere.
DRD3 antagonist = qHTS of D3 Dopamine Receptor Antagonist: qHTS; D(3) dopamine receptor (Homo sapiens), P35462; D3R cells, DiscoveRx beta-arrestin luminescence, antagonist mode; active compounds read low; max response, negative = inhibition, %; 360,000 tested, 2.5% active; AID 652054, 2013; in the data active = max response below about -50%; inconclusive = no clear call, values can overlap the other calls; also: % is scaled to controls: 0 for no effect and ±100 for the full control effect
Target sequence (P35462 whole entry, looked up): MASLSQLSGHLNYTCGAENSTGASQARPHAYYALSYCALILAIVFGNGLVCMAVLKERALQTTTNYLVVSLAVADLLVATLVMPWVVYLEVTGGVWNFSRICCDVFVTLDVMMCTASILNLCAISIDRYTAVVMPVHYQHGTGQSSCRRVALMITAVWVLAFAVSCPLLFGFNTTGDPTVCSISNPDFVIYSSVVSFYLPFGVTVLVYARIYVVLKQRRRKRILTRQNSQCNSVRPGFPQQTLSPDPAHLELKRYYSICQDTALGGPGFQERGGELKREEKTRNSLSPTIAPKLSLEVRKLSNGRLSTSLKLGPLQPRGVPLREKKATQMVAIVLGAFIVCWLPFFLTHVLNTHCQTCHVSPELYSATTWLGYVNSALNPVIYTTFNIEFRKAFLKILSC
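Cells plated overnight at 1500 cells/well, then exposed to library compounds with dopamine controls for 90 minutes at 37 degrees C. DiscoveRx reagent added for 30–60 minutes at room temperature; luminescence read, quantitative HTS format.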
DRD3 agonist = qHTS of D3 Dopamine Receptor Agonist: qHTS; D(3) dopamine receptor (Homo sapiens), P35462; D3R DiscoveRx beta-arrestin cells, luminescence, 90 min; max activation, %; 410,000 tested, 0.58% active; AID 652048, 2013; in the data active = max activation above about 30%; also: 0% is about no effect
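Cells at 1500/well, incubated overnight, then treated with pinned compounds (dopamine as control) for 90 min at 37 degrees C. DiscoveRx reagent added for 30 - 60 minutes at room temperature; luminescence read.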
D1 ag = Allosteric Agonists of the Human D1 Dopamine Receptor: qHTS; D(1A) dopamine receptor (Homo sapiens), P21728; 360,000 tested, 1% active; HEK293 T-REx D1 cells, calcium flux, agonist mode; activation, % at 2 µM; in the data active = activation above about 30%; also: 0% is about no effect
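Tetracycline-induced HEK293 TREx D1 cells, force-coupled to calcium signalling, were dye-loaded with a no-wash calcium kit. Compound was pin-added after a 10 s baseline. Fluorescence was read kinetically at 1 cycle/s for 180 s, with calcium rises flagged as agonism.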
D1 PAM = Potentiators of Human D1 Dopamine Receptor: qHTS | D(1A) dopamine receptor (Homo sapiens), P21728 | HEK293 TREx D1 cells, calcium flux, dopamine EC20 potentiation | potentiation, % at 10 µM | 360,000 tested, 0.036% active; in the data active = potentiation above about 30%; also: 0% is about no effect
D1 antagonist = Antagonist of Human D 1 Dopamine Receptor: qHTS | D(1A) dopamine receptor (Homo sapiens), P21728 | HEK293 TREx D1 cells, calcium flux, dopamine EC80; active compounds read low | activity change, negative = inhibition, % at 10 µM | 360,000 tested, 3.2% active | AID 504652, 2011; in the data active = activity change below about -30%; also: % is scaled to controls: 0 for no effect and ±100 for the full control effect
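Tetracycline-induced HEK293 Trex D1 cells, force-coupled to calcium, dye-loaded; compounds added and read 180 s, then EC80 dopamine added and calcium flux tracked kinetically another 180 s.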
Chronic BCR inh = qHTS Assay to Find Inhibitors of Chronic Active B-Cell Receptor Signaling; 340,000 tested, 0.05% active; ABC-DLBCL IkBa-CBG/CBR reporter, luminescence ratio, 4 h; Potency, µM (top dose mostly 46.1 µM), for inactives: at the highest dose activity change, negative = inhibition, actives largely listed as inhibitors; active = well fitted inhibition curve with a large enough effect in the signal ratio, with a control signal flat, not every such curve was filed as active; inconclusive = small, poorly fitted or top-dose-only effect, or effect the other way, or a change in a side signal; the % refers to the signal ratio;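 also: potency is read from the fitted curve at half-maximal effect; plate controls were basal doxycycline-induced cells for no effect and cells given 10 µM MG132 for full effect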
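Cell line TMD8 (human ABC DLBCL), stably expressing tet-inducible CBG68-IkBa fusion and CBR; IMDM/0.5% FBS; cpd up to 46 uM; dox induction, 4 h, 37C/5% CO2; dual luminescence; green/red ratio; MG132 control.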
Starred values were filed as active, the others as inactive; ? = inconclusive; · = not tested or not shown.

SMILES	DRD3 antagonist	DRD3 agonist	D1 ag	D1 PAM	D1 antagonist	Chronic BCR inh
CC(Sc1nnnn1-c1ccccc1)C(=O)Nc1ccc(N2CCN(C)CC2)cc1 (stereo not given)	2	-13	10	-14	-37*	12%
Cc1ccc(NS(=O)(=O)c2ccc(OCC(=O)NCC3CCCO3)cc2)cc1 (stereo not given)	12	3	10	-4	-38*	8%
O=C(c1ccc2c(c1)OCO2)C1CCCN(Cc2cn[nH]c2-c2ccccc2)C1 (stereo not given)	-13	-17	3	-2	-3	?
Cn1c(Sc2ccc(Br)cc2)c(C=O)c2ccccc21	-9	-7	4	-8	-63*	-17%
CCOC(=O)N1CCc2c(sc(NCc3cc(OC)ccc3OC)c2C(=O)Nc2cc(OC)ccc2OC)C1	·	2	2	-2	8	-11%
Cc1oc(-c2ccc(Cl)cc2)cc1C(=O)NC1CCN(Cc2ccccc2)CC1	-65*	-9	3	-6	-13	?
Cc1ccc(NC(=O)CN(C)C(=O)Cn2ccsc2=N)cc1	-18	-8	3	-1	-2	1%
CC(C)CNC(=O)C1(C)CCCN1C(=O)c1ccncc1 (stereo not given)	4	89*	·	·	·	·
Fc1ccc(Nc2nnc(C(F)(F)F)s2)cc1Cl	4	-10	25	3	-24	11%
CC1CCCC(C)N1CCCNC(=O)c1ccc2c(c1)NC(=O)c1ccccc1S2 (stereo not given)	-18	0	3	-8	-7	0%
Cc1ccc(NC(=O)C2CCCN2S(=O)(=O)c2ccc3c(c2)CCCC(=O)N3)cc1C (stereo not given)	·	8	2	-1	3	·
COc1ccc(N2CCN(C(=O)CCC(=O)N3CCOc4ccc(C)cc43)CC2)cc1	-1	0	6	-3	-34*	9%
Cc1c(-c2ccccc2)c(=O)oc2c(CN3CCCC3)c(O)ccc12	·	-10	0	-3	-5	·
COc1cc(OC)c(NC(=O)CCCn2nc(C)c3sc4ccccc4c3c2=O)cc1Cl	·	1	3	-3	-71*	·
Cc1cc(C(=O)OCC(=O)NCCc2ccccc2)c2ccccc2n1	-14	51*	13	·	-16	5%
O=S(=O)(c1ccccc1)c1nc(-c2ccccc2Cl)oc1NCCN1CCOCC1	-22	-14	9	1	1	?
CCc1ccccc1N1CC(c2nc3ccccc3n2CCCOc2ccc(Cl)cc2)CC1=O (stereo not given)	·	-35	15	-1	2	·
COc1ccccc1Cc1c(-c2cccc(Br)c2)nc2ccc(Cl)cn12	-50*	-10	·	·	·	·
Cc1noc2ncnc(NCc3cccc(Cl)c3)c12	·	-9	30	-6	-35*	·
COc1ccc(-n2nc(C(=O)Nc3cc(C)ccn3)c3c4ccccc4n(C)c3c2=O)cc1Cl	·	-3	0	7	5	·
NC(=O)C1CCN(C(=O)C2CC(=O)N(c3ccc4c(c3)OCCO4)C2)CC1 (stereo not given)	3	-6	0	-13	-34*	1%
COc1ccc(N2C(=O)C3CC(C)=C(C)CC3C2=O)c(OC)c1 (stereo not given)	-16	2	1	-6	-5	?
O=c1cc(-c2ccccc2)[nH]c2ccccc12	-13	-3	1	-4	-2	11µM*
COc1ccccc1NS(=O)(=O)c1ccc(-c2cnc(C3CC3)o2)cc1	?	-9	10	-2	-25	?
COc1ccc(/C=C2\SC(=Nc3ccccc3)NC2=O)cc1	·	·	3	-6	1	0%
SMILES	DRD3 antagonist	DRD3 agonist	D1 ag	D1 PAM	D1 antagonist	Chronic BCR inh
Cn1c(CNC(=O)CSc2nc(-c3ccccc3F)nc3cc(=O)[nH]n23)nc2ccccc21	·	5	0	-4	-58*	·
O=C(CSc1nc(=O)n(Cc2ccncc2)c2c1CCC2)Nc1cccc(F)c1	·	7	-2	2	·	0%
Cn1cnc(S(=O)(=O)N2CCCCC2c2cc(C(=O)NCc3ccc(Cl)c(Cl)c3)no2)c1 (stereo not given)	0	-8	·	·	·	·
O=C(CN1CCNCC1)NC1CCCCC1	·	0	·	·	·	·
O=C(CSc1ccc2ccccc2c1)NCCc1ccc(O)c(O)c1	12	69*	5	1	-20	-13%
C[C@H](CO)N1C[C@H](C)[C@@H](CN(C)Cc2ccncc2)OCCCC[C@H](C)Oc2ccc(NC(=O)CCCN(C)C)cc2C1=O	0	-9	·	·	·	·
COC(=O)Cn1c(CCS(=O)(=O)c2ccc(C)cc2)nc2ccccc21	-101*	0	-2	0	0	7%
O=C(CNC(=O)c1ccccc1Cl)OC(C(=O)Nc1cc(C(F)(F)F)ccc1Cl)c1ccccc1 (stereo not given)	·	·	5	-3	-5	·
COC1=C(NCc2ccc3c(c2)OCO3)C(=O)C(OC)=C(NCc2ccc3c(c2)OCO3)C1=O	-1	-5	·	·	·	·
Cc1ccc(SCc2ccc(C(=O)Nc3ccccc3C(=O)NC(C)C)cc2)cc1	-15	12	11	17	-7	10%
O=C(Cn1cc2c(n1)CCCCC2)N1CCc2ccccc21	11	0	-1	-6	-76*	-8%
CCOC(=O)c1cccc(OCC(O)CNCCOc2ccccc2F)c1 (stereo not given)	-55*	1	14	-10	-27	-1%
COc1ccccc1N1CCN(C(=O)CSc2n[nH]c(-c3ccccc3Cl)n2)CC1	·	4	-1	0	-1	·
CC(C)CC(=O)Nc1cccc(C(C)O)c1 (stereo not given)	·	·	2	-3	-31*	4%
O=C(CC1SC(N2CCCCC2)=NC1=O)Nc1cccc(C(F)(F)F)c1 (stereo not given)	1	-27	1	-4	-34*	8%
CC1CCN(CCc2nc3cc(NS(=O)(=O)c4ccc(F)cc4)ccc3n2C)CC1	-70*	1	4	-5	-4	?
CCCCC(CC)CNC(=O)CN(C)S(=O)(=O)c1ccc2c(c1)c(=O)n(C)c(=O)n2C (stereo not given)	·	-5	1	3	12	·
Cn1cc(CN2CCN(c3ncccn3)CC2)c(-c2cccc(Cl)c2)n1	-3	1	3	-1	-2	2%

Screening data (PubChem)
